PubChem BioAssay AID493098 (Sanford-Burnham Center for Chemical Genomics, 2011)
Where “and” joins values, the source holds several entries; their conditions need not be identical. Identical values can stand only once. Among all 340,000 compounds or so, about 1,700 (0.5%) were called active.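 The calls were made as follows: active = compounds whose inhibition of the agonist-driven luminescence signal at 20 µM reaches about 50% (limit read from the data); inactive = the rest.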 What follows is part of a selection rich in actives, with near analogues and random picks from the rest.

Each molecule was assayed against C-C chemokine receptor type 6 (Homo sapiens) (UniProt P51684) (assay: CCR6 receptor antagonists, primary screen, cell-based, CHO-K1, luminescence, beta-arrestin, uHTS (AID 493098;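 also: cells stimulated with CCL20 at 14 nM final; plate controls were DMSO with CCL20 for no effect and DMSO without agonist for full effect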)). Conditions: CHO-K1 CCR6 PathHunter beta-arrestin, CCL20-stimulated, at 20 µM, active compounds read high.
C-C chemokine receptor type 6 (Homo sapiens), sequence (P51684 whole entry, looked up): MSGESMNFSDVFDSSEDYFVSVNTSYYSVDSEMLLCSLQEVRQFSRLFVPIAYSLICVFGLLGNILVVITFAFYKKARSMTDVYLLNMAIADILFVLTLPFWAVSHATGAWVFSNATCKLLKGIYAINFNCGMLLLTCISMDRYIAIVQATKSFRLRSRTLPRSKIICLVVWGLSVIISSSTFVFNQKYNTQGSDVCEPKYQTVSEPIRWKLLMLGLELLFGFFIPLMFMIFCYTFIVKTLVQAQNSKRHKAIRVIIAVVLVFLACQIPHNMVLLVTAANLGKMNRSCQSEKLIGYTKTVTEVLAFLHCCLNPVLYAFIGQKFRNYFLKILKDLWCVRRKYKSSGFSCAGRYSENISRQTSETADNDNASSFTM

Structure (SMILES) | inhibition
O=[N+]([O-])c1ccc(O)c(/C=N/Nc2ccccc2[N+](=O)[O-])c1 | 55.9% (active)
c1ccc2c(c1)OC1OC2Oc2ccccc21 | 19.4% (inactive)
COc1ccc(C(C#N)(CC(=O)O)c2cnccn2)cc1OC (stereo not given) | 14.6% (inactive)
CCCN(C(=O)COC(=O)CNS(=O)(=O)c1ccc(NC(C)=O)cc1)C1CCS(=O)(=O)C1 (stereo not given) | 4.25% (inactive)
O=C(CSc1ccc2nnc(-c3ccccc3)n2n1)N1CCCc2ccccc21 | -9.56% (inactive)
N#CC1(NC(=O)COC(=O)Cc2n[nH]c(=O)c3ccccc23)CCCCC1 | -0.31% (inactive)
Cc1nc(-c2ccc(F)cc2)c(CC(=O)Nc2cc(S(=O)(=O)N3CCCCC3)ccc2C)s1 | 5.08% (inactive)
O=C1/C(=C\c2ccc([N+](=O)[O-])cc2)CS(=O)(=O)C/C1=C/c1ccc([N+](=O)[O-])cc1 | 102% (active)
COC(=O)c1cccc(C(=O)N2CCC(CCC(=O)NCc3ccc(F)cc3)CC2)c1 | 7.16% (inactive)
Cc1ccccc1C(=O)OC1OC(=O)C(Cl)=C1Nc1ccccc1 (stereo not given) | 17.2% (inactive)
COc1cccc(OC)c1C(=O)NC(=S)Nc1ccc(N2CCOCC2)c(Cl)c1 | 8.18% (inactive)
O=C(NN=Cc1ccc([N+](=O)[O-])cc1)C1CC1 | -1.3% (inactive)
O=C(NNc1cc(Cl)ccc1Cl)c1cccnc1Cl | 13.2% (inactive)
Cc1cc(Cl)c(S(=O)(=O)NCc2cccnc2)cc1OCC(N)=O | -11.7% (inactive)
CCOC(=O)CN1C(=O)C(=O)c2cc(C)ccc21 | 15.8% (inactive)
Nc1nnnn1/N=C/c1cc([N+](=O)[O-])ccc1O | 23.1% (inactive)
Nc1ccc(SCCN2C(=O)c3ccccc3C2=O)cc1 | -6.02% (inactive)
O=C(O)c1ccccc1/C=N/Nc1ccc(S(=O)(=O)Nc2ccc(Cl)cc2)cc1[N+](=O)[O-] | 46.4% (inactive)
Cc1cc(C(=O)N2CCC(C(=O)O)CC2)c(C(F)(F)F)o1 | 4.3% (inactive)
COc1ccc(CCC(=O)c2ccc(OC)cc2)cc1 | 11.9% (inactive)
Cc1ccc(S(=O)(=O)N2CCN(CC(=O)N/N=C/c3cc([N+](=O)[O-])ccc3Cl)CC2)cc1 | -22.1% (inactive)
COC(=O)[C@]1(C)CCC[C@@]2(C)C3CC[C@]4(OC(C)=O)C[C@@]3(CCC21)CC4=NO (stereo not given in full) | -0.25% (inactive)
CCN(CC)CCCSc1nc2ccccc2s1 | -12.8% (inactive)
Cc1ccc(C)c(OCCC(=O)OCC(=O)N2CCN(c3ccccc3)CC2)c1 | 20.8% (inactive)

Structure (SMILES) | inhibition
C=CCn1c(P(C)(=O)O)nc2ccccc21 | 2.22% (inactive) and 1.13% (inactive)
O=C(Cc1c(Cl)cccc1Cl)NC1CC1 | -1.28% (inactive)
O=C(C1CC1)N1N=C(c2ccc(Br)cc2)CC1(O)C(F)(F)F (stereo not given) | 2.39% (inactive)
O=C(NC1=CC(=O)c2ccccc2C1=O)c1ccccc1 | 83% (active)
O=C(c1ccc(Cl)cc1)N1N=C(c2ccccn2)CC1(O)C(F)(F)F (stereo not given) | 57.1% (active)
Cc1cc(C(=O)N/N=C/c2cc([N+](=O)[O-])cc(C)c2O)n[nH]1 | 34.7% (inactive)
COc1ccccc1C1SCCN1C(=O)c1ccc([N+](=O)[O-])cc1 (stereo not given) | -4.39% (inactive)
c1nc(COc2nsnc2N2CCOCC2)cs1 | -2.16% (inactive)
O=[N+]([O-])c1ccc(N(CCO)Cc2ccccc2)c([N+](=O)[O-])c1 | 12.9% (inactive)
O=C1c2cccnc2C(Nc2ccc(S(=O)(=O)N3CCCCCC3)cc2)N1Cc1ccccc1 (stereo not given) | 5.72% (inactive)
CC(C)OC(=O)CN1C(=O)C(=O)c2ccccc21 | 108% (active)
Cc1ccc(C(=O)NC2CCN(C(=O)Nc3ccc(F)cc3)CC2)cc1 | -8.58% (inactive)
CCN(CC)C(=O)CSc1nnc(CNc2ccc(F)cc2)n1Cc1ccco1 | 6.14% (inactive)
COc1cc(CNc2ncn[nH]2)ccc1OCc1ccccc1C | -5.7% (inactive)
Cc1cc(C)nc(S/C=C/C(=O)c2ccccc2)n1 | 54.2% (active)
COc1cccc(NC(=O)c2cc(S(=O)(=O)N3CCc4ccccc43)cn2C)c1 | -11.8% (inactive)
Cc1ccc(S(=O)(=O)N2CCN(C)CC2)cc1 | 13.6% (inactive)
Cc1ccc(OS(=O)Nc2cccc3nccnc23)cc1 (stereo not given) | 55.4% (active)
NCC(=O)c1cccc2ccc[n+]([O-])c12 | -4.01% (inactive)
CC(=O)NC(CC(=O)Nc1ccc(S(=O)(=O)N2CCOCC2)cc1)c1ccccc1 (stereo not given) | 4.97% (inactive)
CCOc1ccc(C(=O)Nc2nccs2)cc1[N+](=O)[O-] | 4.46% (inactive)
O=C(CN(Cc1ccc(Br)cc1)S(=O)(=O)c1ccccc1)NCc1ccncc1 | 28.9% (inactive)
COC(=O)c1ccc(NCc2cc(O)ccc2O)cc1 | 20.3% (inactive)
Cc1nc2cc(C(F)(F)F)ccc2n1CCNc1nc(-c2cc(Cl)c(N)c(Cl)c2)cs1 | 6.34% (inactive)

Structure (SMILES) | inhibition
O=C(C1CCCO1)N(Cc1ccccc1)c1ccccc1 (stereo not given) | 2.47% (inactive)
COc1ccc2nc(Nc3nc(-c4cc5ccccc5oc4=O)cs3)sc2c1 | 54.4% (active)
C/C(N)=C(\C#N)C(=O)NCCc1ccccn1 | 4.85% (inactive)
Cc1c(O)c(C)c2c(c1O)C(=O)C[C@@H](c1ccccc1)O2 | 14.4% (inactive)
Cc1nc2nc(C)c(NS(=O)(=O)c3ccc(C(C)(C)C)cc3)c(=O)n2[nH]1 | 6.13% (inactive)
COc1cc(/C=C2/SC(=S)N(Cc3ccccc3)C2=O)cc(OC)c1O | 52.9% (active)
OCCNc1nc(Nc2ccc(Cl)c(Cl)c2)nc2ccccc12 | -13.9% (inactive)
CCC(CC)c1nnc(NC(=O)C2=COCCO2)s1 | -8.69% (inactive)
Cc1cccc(N2C(=O)CC(SC(N)=Nc3ccccc3)C2=O)c1 (stereo not given) | 5.48% (inactive)
Cc1cccc(CS(=O)(=O)c2ncc(Cl)c(C(=O)Nc3ccc(F)cc3)n2)c1 | 79.4% (active)
Cc1ccccc1CSCCNC(=O)c1ccc(N(C)S(=O)(=O)c2ccccc2)cc1 | 32.2% (inactive)
COc1ccc(CNc2nccs2)cc1 | 19.1% (inactive)
O=C(CC1OC(=O)c2ccccc21)NC1CCCCC1 (stereo not given) | 19.9% (inactive)
CC(Sc1nc2c([nH]c3ccccc32)c(=O)n1C)c1ccccc1 (stereo not given) | 5.65% (inactive)
CCOC(=O)CCNC(=O)N1CCCC(C(=O)c2ccccc2SC)C1 (stereo not given) | -6.81% (inactive)
CC(c1ccco1)N(C(=O)Nc1ccccc1)C1CCCCC1 (stereo not given) | 3.12% (inactive)
COc1ccc2oc(=O)cc(-c3cc4ccccc4o3)c2c1 | 10.7% (inactive)
CCc1ccc(N(C(=O)c2csnn2)C(C(=O)NC2CCCCC2)c2cccnc2)cc1 (stereo not given) | 18.2% (inactive)
O=C1C=C(NS(=O)(=O)c2ccccc2)C(=O)c2ccccc21 | 29.7% (inactive)
Cc1cccc(NC(=O)Cc2ccc(Br)cc2)n1 | 13.2% (inactive)
CCOc1ccccc1NC(=O)COc1ccc(S(=O)(=O)N2CCCC2)cc1 | 17.1% (inactive)
CN(O)C(=S)c1ccccc1 | 95.7% (active)
CN1C=CC=C/C1=C1\SC(=S)N(Cc2ccccc2)C1=O | 25.3% (inactive)
CC(OC(=O)CN1C(=O)c2ccccc2C1=O)C(=O)c1ccccc1 (stereo not given) | 6.02% (inactive)

Structure (SMILES) | inhibition
Cc1ccc(Oc2ccc3c(c2)C(=O)N(c2cccc4cccnc24)C3=O)cc1 | 8.43% (inactive)
COc1cc(/C=C2/C(=O)NN(c3ccc(F)cc3)C2=O)cc([N+](=O)[O-])c1O | 51.9% (active)
C=CS(=O)c1sc(Cl)c(N2CCOCC2)c1[N+](=O)[O-] (stereo not given) | 93.5% (active)
S=C(NN=C1CCN(Cc2ccccc2)CC1)NC1CCCCC1 | 21.4% (inactive)
CN1CCN(/N=C2/C(=O)Nc3ccc([N+](=O)[O-])cc32)CC1 | 7.16% (inactive)
COC(=O)c1sc(-c2ccc(C(C)(C)C)cc2)cc1NC(=O)/C=C/C(=O)O | -1.25% (inactive)
CC/C=C/C(=O)N1CC2(CC(c3cccc(NC(=O)CC)c3)=NO2)C[C@H]1C(N)=O (stereo not given in full) | 3.3% (inactive)
O=C(COc1ncnc2ccccc12)NC(=O)NCc1ccccc1 | 3.38% (inactive)
CCOc1ccc(S(=O)(=O)N2CCCCC2)cc1NC(=O)CN1CCCC1c1cccs1 (stereo not given) | 13.2% (inactive)
O=c1onc(-c2cccs2)n1Cc1ccccc1 | 2.59% (inactive)
O=C(CCl)NNc1cccc(Cl)n1 | 60.7% (active)
Cc1cc(C)c(C2C3=C(Nc4c2c(C)nn4-c2ccccn2)c2ccccc2C3=O)c(C)c1 (stereo not given) | 53.2% (active)
Cc1cccc(CSc2ccc(-c3cccs3)nn2)c1 | 7.33% (inactive)
O=C(NNC(=O)c1cnccc1C(F)(F)F)c1ccc(Cl)cc1 | -1.91% (inactive)
CN(CC(=O)O)C(=O)c1ccccc1 | -10.2% (inactive)
Cc1nnc(NC(=O)Cn2c(=O)sc3ccccc32)s1 | -5.17% (inactive)
O=C(CCC1CCN(C(=O)c2cccc(Cl)c2F)CC1)Nc1ccccc1 | 20.2% (inactive)
O=[N+]([O-])c1c(NCCO)cc(Sc2nc3ccccc3s2)c2nonc12 | 114% (active)
CCN1CCC(O)(/C=C/c2ccc(C)cc2)C(C(=O)/C=C/c2ccc(C)cc2)C1 (stereo not given) | 63.6% (active)
Cc1ccc(N=Cc2c(O)n(-c3nccs3)c(=O)c3ccccc23)c(C)c1 | 17.6% (inactive)
Cc1c(NC(=O)CSc2cccc3cccnc23)c(=O)n(-c2ccccc2)n1C | 59.7% (active)
COC(=O)c1ccc(-c2noc(CN(Cc3ccccn3)CC3CCCO3)n2)cc1 (stereo not given) | 5.23% (inactive)
COc1ccc(S(=O)(=O)NC(C)C(=O)Nc2cccc([N+](=O)[O-])c2)cc1 (stereo not given) | 7.92% (inactive)
